Here are results for 40 compounds from PubChem BioAssay.

Values without a mark were called inactive. How the calls were made is not given here.

Sequence of Botulinum neurotoxin type A (Clostridium botulinum) (P0DPI0 whole entry, looked up): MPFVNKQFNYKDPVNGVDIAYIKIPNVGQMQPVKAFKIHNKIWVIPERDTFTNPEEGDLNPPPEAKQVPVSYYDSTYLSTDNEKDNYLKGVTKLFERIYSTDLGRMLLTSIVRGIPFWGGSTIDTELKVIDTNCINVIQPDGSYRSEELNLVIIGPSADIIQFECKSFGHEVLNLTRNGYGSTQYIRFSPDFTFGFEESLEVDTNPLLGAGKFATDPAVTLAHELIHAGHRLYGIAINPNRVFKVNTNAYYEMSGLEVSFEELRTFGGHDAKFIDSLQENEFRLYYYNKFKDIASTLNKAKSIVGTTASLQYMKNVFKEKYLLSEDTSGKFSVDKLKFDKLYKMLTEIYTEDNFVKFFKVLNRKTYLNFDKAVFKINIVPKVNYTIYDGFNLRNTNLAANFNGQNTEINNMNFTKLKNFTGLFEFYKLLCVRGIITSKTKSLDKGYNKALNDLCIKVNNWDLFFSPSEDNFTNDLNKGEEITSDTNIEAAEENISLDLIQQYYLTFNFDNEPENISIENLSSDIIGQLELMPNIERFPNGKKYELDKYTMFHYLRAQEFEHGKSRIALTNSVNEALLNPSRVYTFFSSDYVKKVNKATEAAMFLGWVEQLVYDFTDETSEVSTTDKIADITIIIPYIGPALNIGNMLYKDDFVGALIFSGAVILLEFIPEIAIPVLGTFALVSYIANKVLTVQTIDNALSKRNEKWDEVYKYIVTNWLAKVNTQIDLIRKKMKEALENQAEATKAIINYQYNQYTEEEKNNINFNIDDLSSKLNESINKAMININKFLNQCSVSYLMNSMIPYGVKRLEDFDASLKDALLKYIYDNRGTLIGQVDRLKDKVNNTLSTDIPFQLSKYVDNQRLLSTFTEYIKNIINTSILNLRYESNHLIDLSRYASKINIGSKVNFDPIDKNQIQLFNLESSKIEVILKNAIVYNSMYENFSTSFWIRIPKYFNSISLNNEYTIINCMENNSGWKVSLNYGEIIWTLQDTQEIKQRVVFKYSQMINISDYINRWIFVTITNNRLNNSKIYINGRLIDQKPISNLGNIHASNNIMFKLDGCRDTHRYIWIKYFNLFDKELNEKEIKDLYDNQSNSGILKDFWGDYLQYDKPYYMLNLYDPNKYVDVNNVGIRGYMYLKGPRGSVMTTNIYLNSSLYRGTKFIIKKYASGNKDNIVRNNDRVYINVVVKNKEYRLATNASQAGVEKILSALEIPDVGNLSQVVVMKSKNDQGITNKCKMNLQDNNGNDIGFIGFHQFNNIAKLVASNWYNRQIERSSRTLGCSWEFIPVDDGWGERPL

The test system of the first assay is Botulinum neurotoxin type F light chain protease (Clostridium botulinum). The assay can be described thus: Botulinum neurotoxin type F light chain protease inhibition, multiplex microsphere flow cytometry, validation set (AID 588459). The note with it: multiplex microsphere protease substrate cleavage assay, at 10 µM, hits give high values. (Flow cytometry measures light scatter and fluorescence of single cells or particles in a stream.)
As usually defined, the inhibition is the relative decrease from the control value, in per cent. Consider `CCNC(=O)c1c(N)sc2c1CCCCC2`, for which the inhibition was 0.9%.
With `COc1cccc(CC(=O)NCC2COc3ccccc3O2)c1OC` (stereo not given), the inhibition is -2.4%.
The same measure, in the same setting: the same measure for `COc1cc(OC)cc(C(=O)N[C@@H](CCSC)c2nc3ccccc3[nH]2)c1`: 0.7%; for `COc1ccc(CCN=C(N)C(C)c2ccccc2)cc1OC` (stereo not given): -0.2%; for `CN(C)CCC=C1c2ccccc2CCc2ccccc21`: 1.3%.
Take `COc1cc(/C=C/C(=O)O)cc(S(=O)(=O)NCCCO)c1OC`: the inhibition is 1.9%.
Still for that read-out and setting: the same measure for `C=CCC1(Cl)C(=O)C(Cl)=C(N2CCOCC2)C1(OC)OC` (stereo not given): -1.2%.
The same measure, in the same setting: in the case of `COc1cc(C(=O)Nc2cccc(-c3nnc(-c4ccco4)o3)c2)ccc1OC(C)=O` it was 3.1%; in that of `OC(CCCN1CCCCC1)(c1ccccc1)c1ccccc1`, 3.3%; in that of `Cn1c(=O)[nH]c(=O)c2c1nc(Br)n2CCCO`, 2.3%.
`COc1cc2oc(-c3ccc(O)cc3)cc(=O)c2c(OC)c1O`: the inhibition was -1.9%.
`COc1ccc(S(N)(=O)=O)cc1C(N)=O`: the inhibition is 1.6%.
On the same count and under the same terms, the same measure for `COc1ccc(C2C3=C(CC(C)(C)CC3=O)N(C)C3=C2C(=O)CC(C)(C)C3)cc1`: 2%.
On to `CN(C)CCC(c1ccccc1)c1ccccn1` (stereo not given), for which the inhibition is -2.8%.
On to `COCCn1c(/C=C/c2ccccc2)nc2ccccc21`, for which the inhibition is -1.2%.
Take `Cc1cccc(CN2CCN(C(c3ccccc3)c3ccc(Cl)cc3)CC2)c1` (stereo not given): the inhibition is -0.2%.
Still for that read-out and setting: the same measure for `COC(=O)c1[nH]c(=O)c2ccccc2c1O`: 0.4%.
In the case of `Cn1c(=O)[nH]c(=O)c2c1nc(NCc1ccco1)n2CCCc1ccccc1`, the inhibition is -0.8%.
On the same count and under the same terms, in the case of `CCCCCCCCCC(=O)OCC(O)CO` (stereo not given) it was -3.5%.
For the compound `O=C(NCCO)c1ccc2[nH]c3ccccc3c2c1`, the inhibition was 0.6%.
On to `O=C1CCCCCN1Cc1ccccc1`, for which the inhibition was -3.6%.
On the same count and under the same terms, in the case of `COc1ccc(CNC(=O)C2CCN(C(=O)[C@@H](CC(C)C)NC(=O)OC(C)(C)C)CC2)cc1` it was 1.1%.
Same read-out and setting: in the case of `O=C(O)c1cc(-c2ccc3c(c2)OCO3)nc2ccc(Br)cc12` it was -1%; in that of `CC(=O)Oc1c2occc2cc2ccc(=O)oc12`, -2.4%; in that of `Cc1cnc(C(=O)NCCc2ccc(S(=O)(=O)NC(=O)NC3CCCCC3)cc2)cn1`, 0.7%.
On the same count and under the same terms, in the case of `CCS(=O)(=O)CCn1c([N+](=O)[O-])cnc1C` it was 2.2%.
Turning to `Nc1ccc(S(N)(=O)=O)cc1N`, the inhibition was 1.4%.
Same read-out and setting: the same measure for `COc1cc2nc(-c3ccccc3)nc(N3CCCC3)c2cc1OC`: -1.8%; for `CC1(C)CC(C(CC(=O)N2CCCC2)Cc2ccccc2)CCO1` (stereo not given): -0.7%; for `O=C(O)COc1ccc2occ(C(=O)c3ccccc3)c2c1`: -1.3%.
The same measure, in the same setting: in the case of `CC12CCC(C(=O)NCc3ccccn3)(OC1=O)C2(C)C` (stereo not given) it was -1.4%; in that of `COc1cc2c(cc1OC)C(c1ccc(-c3cc(Cl)ccc3Cl)o1)=NCC2`, 0.4%.
For the compound `COc1ccc(CCN2CNc3c(c(=O)n(C)c(=O)n3C)C2)cc1OC`, the inhibition was 22.1%.
On to `Nc1ccc(N=Nc2ccccc2)c(N)n1`, for which the inhibition was -2%.
For `CCc1cc2c(=O)c(-c3nc(C)cs3)c(CCCC(=O)O)oc2cc1O`, the inhibition was 1.9%.
In the case of `CCCc1cc(=O)[nH]c(=S)[nH]1`, the inhibition is -2.4%.
The same measure, in the same setting: in the case of `C/C(=N\NC(=O)c1ccccc1[N+](=O)[O-])c1ccc(Br)s1` it was 1.5%; in that of `c1ccc2c(c1)CCCC2C1=NCCN1` (stereo not given), 0.7%.
Same read-out and setting: the same measure for `Cc1cccc(N2C(=O)C3C(c4ccccc4)OC4(C(=O)c5ccccc5C4=O)C3C2=O)c1` (stereo not given): 4.6%; for `Cc1ccc(CSCC(=O)NCCCN2CCOCC2)cc1`: 1.4%.

Another assay addresses Botulinum neurotoxin type A (Clostridium botulinum) (UniProt P0DPI0). The assay can be described thus: BoNT/A light chain protease inhibitors, biochemical, multiplex microsphere flow cytometry, validation set (AID 588460). The note with it: at 10 µM, hits give high values.
In the case of `CCNC(=O)c1c(N)sc2c1CCCCC2`, the inhibition was -0.9%.
For the compound `COc1cccc(CC(=O)NCC2COc3ccccc3O2)c1OC` (stereo not given), the inhibition was 0.4%.
In the case of `COc1cc(OC)cc(C(=O)N[C@@H](CCSC)c2nc3ccccc3[nH]2)c1`, the inhibition is 0.8%.
Consider `COc1ccc(CCN=C(N)C(C)c2ccccc2)cc1OC` (stereo not given), for which the inhibition was 0%.
In the case of `CN(C)CCC=C1c2ccccc2CCc2ccccc21`, the inhibition is 0.2%.
Still for that read-out and setting: the same measure for `COc1cc(/C=C/C(=O)O)cc(S(=O)(=O)NCCCO)c1OC`: 0.7%; for `C=CCC1(Cl)C(=O)C(Cl)=C(N2CCOCC2)C1(OC)OC` (stereo not given): -1.2%; for `COc1cc(C(=O)Nc2cccc(-c3nnc(-c4ccco4)o3)c2)ccc1OC(C)=O`: 2.1%.
Same read-out and setting: the same measure for `OC(CCCN1CCCCC1)(c1ccccc1)c1ccccc1`: 0%.
Same read-out and setting: in the case of `Cn1c(=O)[nH]c(=O)c2c1nc(Br)n2CCCO` it was 0.7%; in that of `COc1cc2oc(-c3ccc(O)cc3)cc(=O)c2c(OC)c1O`, -0.3%.
For the compound `COc1ccc(S(N)(=O)=O)cc1C(N)=O`, the inhibition is 0.4%.
Consider `COc1ccc(C2C3=C(CC(C)(C)CC3=O)N(C)C3=C2C(=O)CC(C)(C)C3)cc1`, for which the inhibition was 0.4%.
Regarding `CN(C)CCC(c1ccccc1)c1ccccn1` (stereo not given), the inhibition is -0.2%.
Still for that read-out and setting: in the case of `COCCn1c(/C=C/c2ccccc2)nc2ccccc21` it was 0%; in that of `Cc1cccc(CN2CCN(C(c3ccccc3)c3ccc(Cl)cc3)CC2)c1` (stereo not given), -2%; in that of `COC(=O)c1[nH]c(=O)c2ccccc2c1O`, 0.2%.
`Cn1c(=O)[nH]c(=O)c2c1nc(NCc1ccco1)n2CCCc1ccccc1`: the inhibition is -0.7%.
Same read-out and setting: the same measure for `CCCCCCCCCC(=O)OCC(O)CO` (stereo not given): -2%.
As for `O=C(NCCO)c1ccc2[nH]c3ccccc3c2c1`, the inhibition was 0.1%.
The same measure, in the same setting: in the case of `O=C1CCCCCN1Cc1ccccc1` it was -1.9%; in that of `COc1ccc(CNC(=O)C2CCN(C(=O)[C@@H](CC(C)C)NC(=O)OC(C)(C)C)CC2)cc1`, -0.8%.
On the same count and under the same terms, the same measure for `O=C(O)c1cc(-c2ccc3c(c2)OCO3)nc2ccc(Br)cc12`: 3%; for `CC(=O)Oc1c2occc2cc2ccc(=O)oc12`: -1%; for `Cc1cnc(C(=O)NCCc2ccc(S(=O)(=O)NC(=O)NC3CCCCC3)cc2)cn1`: -0.2%.
The same measure, in the same setting: in the case of `CCS(=O)(=O)CCn1c([N+](=O)[O-])cnc1C` it was 0.7%; in that of `Nc1ccc(S(N)(=O)=O)cc1N`, -2.7%.
Regarding `COc1cc2nc(-c3ccccc3)nc(N3CCCC3)c2cc1OC`, the inhibition is -1.5%.
The same measure, in the same setting: in the case of `CC1(C)CC(C(CC(=O)N2CCCC2)Cc2ccccc2)CCO1` (stereo not given) it was 0.6%; in that of `O=C(O)COc1ccc2occ(C(=O)c3ccccc3)c2c1`, 0.2%; in that of `CC12CCC(C(=O)NCc3ccccn3)(OC1=O)C2(C)C` (stereo not given), -1.3%.
Same read-out and setting: the same measure for `COc1cc2c(cc1OC)C(c1ccc(-c3cc(Cl)ccc3Cl)o1)=NCC2`: 0.7%; for `COc1ccc(CCN2CNc3c(c(=O)n(C)c(=O)n3C)C2)cc1OC`: 8%; for `Nc1ccc(N=Nc2ccccc2)c(N)n1`: -0.2%.
Same read-out and setting: in the case of `CCc1cc2c(=O)c(-c3nc(C)cs3)c(CCCC(=O)O)oc2cc1O` it was -1.9%.
`CCCc1cc(=O)[nH]c(=S)[nH]1`: the inhibition was 1.4%.
Same read-out and setting: in the case of `C/C(=N\NC(=O)c1ccccc1[N+](=O)[O-])c1ccc(Br)s1` it was 1.6%.
The same measure, in the same setting: in the case of `c1ccc2c(c1)CCCC2C1=NCCN1` (stereo not given) it was 0.9%; in that of `Cc1cccc(N2C(=O)C3C(c4ccccc4)OC4(C(=O)c5ccccc5C4=O)C3C2=O)c1` (stereo not given), 1%; in that of `Cc1ccc(CSCC(=O)NCCCN2CCOCC2)cc1`, -1.7%.
